Regarding `Cc1ccc(-c2cc(-c3c[nH]nc3-c3ccccn3)ccn2)cc1` [GW684088], the Kinases covered result in the assay on MINK1 was “MINK1”. Turning to `COc1cc2ncnc(Nc3ccc(F)c(Cl)c3)c2cc1O[C@H]1CC[C@H](N)CC1` [BIBW3133BS], the Kinases covered result with MKNK1 is given as “MKNK1”.

Take `CCCc1cc(N2CCCN(C)CC2)nc2sc3c(N)ncnc3c12` [BI00604564]: the Kinases covered result in the assay on MKNK2 is on record as “MKNK2”. As for `CNc1nc(Nc2ccc(C(=O)N3CCOCC3)cc2OC)nc2[nH]cc(Cl)c12` [JH-II-127], in the assay with MLCK, the Kinases covered entry is listed as “MLCK”. In the case of `CCn1c(-c2nonc2N)nc2cncc(CNC3CCNCC3)c21` [SB-747651A], the Kinases covered entry in the assay with MSK1 is on record as “MSK1”. Turning to `COc1ccc(-c2cc3c(C)nc(N)nc3n([C@H]3CC[C@H](O)CC3)c2=O)cn1` [PFE-PKIS 40], the Kinases covered result in the assay with MTOR was “MTOR”. The same measure, in the same setting: to `COc1ccc(-c2cc3c(C)nc(N)nc3n([C@H]3CC[C@H](OCCO)CC3)c2=O)cn1` [PFE-PKIS 29] belongs “MTOR”. Take `Nc1ncnc2occ(-c3ccc(NC(=O)Nc4cc(C(F)(F)F)ccc4F)cc3)c12` [GW770249X]: the Kinases covered entry in the assay on MUSK is given as “MUSK”. Turning to `CNC(=O)c1c(F)cccc1Nc1nc(Nc2cc3c(cc2OC)CCN3C(=O)CN(C)C)nc2[nH]ccc12` [GSK1838705], in the assay with MYLK, the Kinases covered result is “MYLK”. As for `C[C@@H](Oc1cc(-n2cnc3ccc(OC4CCN(C)CC4)cc32)sc1C(N)=O)c1ccccc1Cl` [GSK579289A], the Kinases covered result with NEK2 is “NEK2”. Consider `C[C@@H](Oc1cc(-n2cnc3ccc(CN4CCN(C)CC4)cc32)sc1C(N)=O)c1ccccc1C(F)(F)F` [GSK461364], for which, in the assay on NEK2, the Kinases covered result is “NEK2”. For the molecule `CC(C)C(=O)N[C@@H]1CCN(C(=O)Nc2nc3c(s2)-c2nc(-c4ccccc4Cl)ncc2CC3)C1` [BI00047804], the Kinases covered result with NEK3 was “NEK3”.

For the origin of these results see paper PMC7826789 (International Journal of Molecular Sciences, 2021).
